From PubChem BioAssay
Rows were chosen to be rich in hits. Some 3.5% of all compounds tested hit in one or more screens of this group.
TWEAK-Fn14 inh = inhibitors of TWEAK-Fn14 signaling, primary screen, luciferase reporter cells, uHTS. TWEAK-stimulated Fn14 reporter cells, luciferase luminescence, 8 h. inhibition, % at 10 µM. actives 2% (n = 360,000); in the data active means inhibition above about 50%
TROY signal inh = inhibitors of TROY-driven NF-kB signaling, primary screen, Q293 LMP1-TROYcd cells, NF-kB luciferase, uHTS; Q293 LMP1-TROYcd NF-kB luciferase reporter, 4 h; AID 1347056, 2019; actives 0.98% (n = 360,000); inhibition, % at 10 µM;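 active means compounds whose plate-normalised and pattern-corrected inhibition of the luciferase reporter signal at the single screening dose is 50% or more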
HSP90 inh = HSP90 inhibitors, primary screen, cell lysate, luminescence. Heat shock protein HSP 90 (rabbit reticulocyte lysate; luciferase refolding). actives 0.91% (n = 290,000). inhibition, % at 5.6 µM. Rabbit reticulocyte lysate, luciferase refolding luminescence, 3 h;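 active means inhibition above the screen-wide mean plus 3 SD, computed separately per campaign, cut at about 16% in these data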;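 further: inhibitors lower the luminescence because luciferase stays unfolded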
Platelet DG rel = inhibitors of platelet dense granule secretion, primary screen, cell-based, MLPCN, human platelets | human platelet-rich plasma, SFLLRN dense granule ATP release, luminescence | inhibition, %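 (compounds screened at 7.5 µM in platelet-rich plasma)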 | actives 0.22% (n = 300,000) | AID 1663, 2009;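 active means mean replicate score, as percent of positive control, at or above 50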
C8 TRAIL sens = viability loss with TRAIL in NB7+C8 cells, primary screen, TRAIL sensitizer project, cell-based, ATPlite luminescence; inhibition (viability loss, TRAIL sensitization), % at 10 µM; actives 1% (n = 360,000);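 active means compounds causing at least 50% loss of cell viability in the single-dose screen, relative to plate controls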
PPC-1+TRAIL kill = compounds killing PPC-1 cancer cells with TRAIL present, primary screen, TRAIL potentiator project, ATPLite luminescence, uHTS; PPC-1 cells + TRAIL, ATPLite viability luminescence; cell killing (% activity), % at 4 µM or 5 µM; actives 0.41% (n = 220,000);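 active means cell killing above 50% in the first pass at 4 µM, then a duplicate retest at 5 µM averaging 50% or more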
Each line names hits and unclear results; the compound was inactive in the other large screens.

Cc1nc2ccc(S(=O)(=O)CCC(=O)NCc3ccc(Cl)cc3)cc2s1	none (no result: HSP90 inh, Platelet DG rel, PPC-1+TRAIL kill)
COc1ccc2nc(N=Nc3ccc(O)c4ccccc34)sc2c1	C8 TRAIL sens 54.9
COc1cc(C(=O)Nc2nc(C)c(Cc3ccc4c(c3)OCO4)s2)cc(OC)c1OC	none
Cc1ccc(C(=O)Nc2sc3c(c2C#N)CCCCC3)cc1C	none
O=C(COC(=O)Cc1ccc(Br)cc1)NCc1ccc(F)cc1	none
CC(/C=N/n1c(-c2ccc(Cl)cc2)n[nH]c1=S)=C\c1ccco1	none
Cc1ccc(C2CC(c3ccccc3OC(F)F)Nc3ncnn32)cc1 (stereo not given)	Platelet DG rel 51
N#C/C(=C(/O)c1ccc([N+](=O)[O-])o1)c1nc2ccccc2[nH]1	TROY signal inh 50.0
Cc1cc2cc(C)c(NCCNC(=O)c3cccs3)nc2cc1C	none
O=c1c2ccccc2sc2ccc(C#CC3(O)CCCCC3)cc12	TWEAK-Fn14 inh 106.8, TROY signal inh 92.4, C8 TRAIL sens 93.1 (no result: HSP90 inh, PPC-1+TRAIL kill)
O=C(Cc1ccccn1)Nc1ccccc1	TWEAK-Fn14 inh 110
CSc1cccc(NC(=O)C2CCCN(S(C)(=O)=O)C2)c1 (stereo not given)	none (no result: HSP90 inh, Platelet DG rel, PPC-1+TRAIL kill)
COc1cccc(NC(=O)Nc2nc(-c3ccc(OC)c(OC)c3)cs2)c1	TWEAK-Fn14 inh 105, TROY signal inh 70, C8 TRAIL sens 97 (no result: PPC-1+TRAIL kill)
CC(C)(C)n1nnnc1C(c1cccc(C#N)c1)N1CCCc2ccccc21 (stereo not given)	TWEAK-Fn14 inh 50
O=C(Nc1ccc(OCC(=O)N2CCOCC2)cc1)c1ccccc1Cl	C8 TRAIL sens 83 (no result: PPC-1+TRAIL kill)
O=C(Nc1ccc2c(c1)OCCO2)c1cc2sccc2n1Cc1ccccc1	TWEAK-Fn14 inh 53
COC(=O)N1C(=O)[C@](c2ccccc2)(C2CCCCC2)N1C(=O)OC	TWEAK-Fn14 inh 51.1 (no result: PPC-1+TRAIL kill)
Cc1nc(N2CCN(C(=O)COc3ccccc3)CC2)c2c(C)c(C)sc2n1	TWEAK-Fn14 inh 50.2
O=c1cc(N2CCCCC2)[nH]c(=O)n1C1CCCCC1	none
CC(=O)N1CC(=O)N=C1SCC(=O)Nc1nc(C)c(-c2ccccc2)s1	none
CN(C)c1ccccc1-c1cc(NC=O)c2ncc(-c3cccc(C(F)(F)F)c3)n2c1	none (no result: HSP90 inh, Platelet DG rel, PPC-1+TRAIL kill)
COc1cccc(/C=N/NC(=O)c2nc(-c3ccccc3)cc(-c3ccccc3)n2)c1O	TWEAK-Fn14 inh 51.0
Cn1c(=O)[nH]c(=O)c2c1nc([N+](=O)[O-])n2Cc1ccccc1	TWEAK-Fn14 inh 73.0, C8 TRAIL sens 85.2
CC1=NN(c2nc3ccccc3[nH]2)C(=O)C1Cc1ccccc1 (stereo not given)	none
Nc1ncnc(Sc2ccc(Cl)cc2)c1[N+](=O)[O-]	TWEAK-Fn14 inh 68.9
O=C(O)CSCC(=O)N1CCN(c2nc3cc(Cl)ccc3s2)CC1	TWEAK-Fn14 inh 61.6 (no result: PPC-1+TRAIL kill)
CCN(CCn1cccn1)Cc1cn[nH]c1-c1cccc2ccccc12	Platelet DG rel 59
O=C(/C=C/Nc1ccc(S(=O)(=O)Nc2ncccn2)cc1)c1cccs1	TWEAK-Fn14 inh 60.1
O=C(Nc1ccc2c(c1)OCO2)c1csc([C@@H]2C[C@H](O)[C@@H](CO)O2)n1	none (no result: HSP90 inh, Platelet DG rel, PPC-1+TRAIL kill)
COc1cc(OC)c2c(=O)cc(-c3ccccc3)oc2c1	none
CC(C)(C)C(=O)/C(=C/c1ccc(Cl)cc1)n1cncn1	TWEAK-Fn14 inh 77.0 (no result: PPC-1+TRAIL kill)
COc1ccc(C[C@@H]2OC3(C=CC(=O)C=C3)O[C@H]2Cc2ccc(OC)cc2)cc1	TWEAK-Fn14 inh 106, TROY signal inh 85, C8 TRAIL sens 93 (no result: HSP90 inh, Platelet DG rel, PPC-1+TRAIL kill)
COc1ccc(COC(=O)C2=C(C)NC(=O)NC2c2ccc(F)cc2)cc1 (stereo not given)	TWEAK-Fn14 inh 53 (no result: PPC-1+TRAIL kill)
O=C(NC(=S)/C(=C1\CCCCCN1)[N+](=O)[O-])c1ccccc1	TWEAK-Fn14 inh 99, TROY signal inh 87, C8 TRAIL sens 78 (no result: HSP90 inh, Platelet DG rel, PPC-1+TRAIL kill)
O=C(NCc1ccco1)c1cc2ccc(O)cc2oc1=O	Platelet DG rel 70.3
COc1ccc(/C=N/Nc2cc(C)nc3ccccc23)cc1	none (no result: PPC-1+TRAIL kill)
CCN(CC)S(=O)(=O)c1ccc2c(c1)nc(CCC(=O)O)n2C	Platelet DG rel 60
CCc1nc2ccc(C(=O)Nc3cccc(OCC(=O)N(C)C)c3)cn2c1N(C)Cc1ccc(OC)cc1	none (no result: HSP90 inh, Platelet DG rel, PPC-1+TRAIL kill)
Cc1ccc(S(=O)(=O)N2[C@H](CC(=O)OCc3ccccc3)OC[C@@H]2C)cc1	none (no result: TWEAK-Fn14 inh, TROY signal inh, HSP90 inh, Platelet DG rel, PPC-1+TRAIL kill)
O=[N+]([O-])c1ccc2nc(NN=Cc3ccc(O)cc3)sc2c1	TWEAK-Fn14 inh 69, TROY signal inh 66 (no result: HSP90 inh, Platelet DG rel, PPC-1+TRAIL kill)
O=C(CCl)Nc1ccccc1C(=O)Nc1ccc2c(c1)OCO2	Platelet DG rel 55, C8 TRAIL sens 50
Cc1ccc(NCc2nnc(SCC(=O)c3ccc4c(c3)OCCO4)o2)c(C)c1	TROY signal inh 77
COc1ccc2cc(C(=O)NCc3ccco3)c(=O)oc2c1	none
O=C(Nc1ccc(C(F)(F)F)cc1)N1CCN(c2ccnc3cc(Cl)ccc23)CC1	TROY signal inh 57.8
Cc1ccc(SCC(=O)Nc2ccc(S(N)(=O)=O)cc2)cc1	none
CCOC1=C2CN(S(=O)(=O)c3ccc(C)cc3)[C@H](c3ccccc3)C[C@H]2n2c(=O)n(-c3ccccc3)c(=O)n2C1	none (no result: HSP90 inh, Platelet DG rel, PPC-1+TRAIL kill)
COc1cc(C(=O)NC(=S)N(CCc2ccccc2)CCc2ccccc2)cc(OC)c1OC	TROY signal inh 70.4
CCOc1cc(C(=O)N(C)CC(=O)Nc2cccc(F)c2)ccc1OCC(=O)N1CCOCC1	none (no result: HSP90 inh, PPC-1+TRAIL kill)
CCN1CCN(S(=O)(=O)c2cc(OCC(=O)NC3CCCCC3)c(C)cc2Cl)CC1	none
Cc1ccc(Cc2cnc(N3C(=N)SC(C)C3=O)s2)cc1 (stereo not given)	none
C=CCOc1ccc(Cl)cc1-c1noc(-c2csc([C@H]3C[C@H](O)[C@@H](CO)O3)n2)n1	none (no result: HSP90 inh, Platelet DG rel, PPC-1+TRAIL kill)
CCOc1ccc2nc(NC(=O)c3ccc(OCC4CCCO4)cc3)sc2c1 (stereo not given)	TWEAK-Fn14 inh 61.8
N=C1SCC(=O)N1c1ncc(Cc2cccc(Cl)c2)s1	TWEAK-Fn14 inh 102, TROY signal inh 67 (no result: PPC-1+TRAIL kill)
CC(C)C(=O)N1CCCC1(C)C(=O)Nc1ccccc1 (stereo not given)	none (no result: HSP90 inh, Platelet DG rel, PPC-1+TRAIL kill)
CCS(=O)(=O)N1CCC(C(=O)Oc2ccccc2Cl)CC1	none (no result: PPC-1+TRAIL kill)
CN(/N=C/C=C/c1ccccc1)c1cc(=O)n(C)c(=O)[nH]1	none
CC(=O)N1CCN(c2ccccc2NC(=O)COc2ccccc2C)CC1	none
N#C/C(=C\c1ccc([N+](=O)[O-])o1)c1nc2ccccc2[nH]1	none (no result: TWEAK-Fn14 inh, TROY signal inh, C8 TRAIL sens)
CCCOc1ccc(/C=C/c2[nH]c(=O)[nH]c(=O)c2[N+](=O)[O-])cc1OCC	none
